Test results published in ChEMBL document CHEMBL4888484, “Replenishing the malaria drug discovery pipeline: Screening and hit evaluation of the MMV Hit Generation Library 1 (HGL1) against asexual blood stage Plasmodium falciparum ,using a nano luciferase reporter read-out” (2022).
In all, about 150,000 compounds went through this assay and about 540 (0.36%) showed an effect of 50% or more. This is one part of a sample in which strong results are shown more often than they occur.

test system: Plasmodium falciparum; assay: Primary screen in NF54 nanoGlo assay, in single point, at 2uM, 72h; a lower Z score goes with more inhibition; format: functional, Erythrocyte; settings: timepoint 72 hour

Row | Structure (SMILES) | % Inhibition [%] | Z score
1 | C[C@@H](c1ccccc1)n1c(NC(=O)c2ccc(Cl)cc2)c(S(=O)(=O)c2ccccc2)c2nc3ccccc3nc21 | -15 | 1.3
2 | CN(C)c1ccc(NC(=O)C2(N(Cc3ccccc3)C(=O)Cn3nnc4ccccc43)CCCCC2)cc1 | 51 | 0.77
3 | Cn1c(-c2ccc(Cl)c(Cl)c2)c[n+](CC(=O)c2ccc(-c3ccccc3)cc2)c1N | 53 | -0.87
4 | Cc1oc(C2CCN(C(=O)Nc3cccc(F)c3C)CC2)nc1C(=O)N1CCCC1 | -3 | 0.55
5 | OC1CCC(NC(=NC2CC2)NCc2ccccc2F)CC1 (stereo not drawn) | -9 | 1.4
6 | CCc1cc(N2CCN(CCc3ccccc3)C(=O)C2)ncn1 | -15 | 2
7 | Cc1ccccc1-n1c(=O)n(C2CCCCC2)c(=O)c2c1ncn2Cc1ccccc1 | -1 | 0.09
8 | COc1ccc(CCc2nc(NC(=O)[C@H]3CC(=O)N(C)C3)n[nH]2)cc1OC | 15 | -2.27
9 | C=C1C(C)(C)[C@@H]2CC[C@@]1(C(=O)N1CCn3c(C(N)=O)cnc3C1)C2 | -14 | 2.1
10 | C[C@@H](C1CC1)N(C1CC1)S(=O)(=O)c1ccc(F)cc1F | 84 | -10.78
11 | CC(C)c1noc(CN2CC[C@H](NC(=O)c3ccccn3)[C@@H](O)C2)n1 | -2 | 0.42
12 | CCOc1c(Br)cc(Cl)cc1NCC(=O)NC(=O)NCC(C)C | -7 | 1.36
13 | C[C@@H](CNc1nc(-c2ccccc2)nc2nc(-c3ccc(Cl)cc3)oc12)N1CCOCC1 | -17 | 2.25
14 | COc1ccc2c(O)cc(-c3ccccc3)nc2c1 | 37 | -0.12
15 | COc1cccc(CCn2ccnc2C(C)C)c1 | -4 | 0.93
16 | CC(C)n1c(=O)c(NCc2cccc(C(F)(F)F)c2)nc2ccncc21 | 24 | -2.33
17 | Cc1cc(C)nc(-c2cccc(C(=O)NC[C@H]3CCOC3)c2)n1 | -2 | 0.19
18 | CC(C)(C)OC(=O)NC1CC(NCC(O)c2ccco2)C12CCC2 (stereo not drawn) | 0 | 0.02
19 | Cc1cc(C)cc(NC(=O)Cn2ccc3ccc(-c4nnc(C)o4)cc32)c1 | 2 | -0.2
20 | Cn1nc(C(=O)NC2CCN(Cc3ccccc3)CC2)c2ccccc2c1=O | 34 | -3.81
21 | CC(C)Cc1ccc(CN2CCN([C@H]3CCNC3)CC2)s1 | -6 | 0.81
22 | COc1ccc(CN(Cc2ccncc2)CC2CCN(C3CCN(C)CC3)CC2)c(F)c1 | 88 | -10.13
23 | O=C(CN1C=CCC=C1c1nc(-c2ccc(Br)cc2)cs1)c1ccccc1 | 65 | -4.25
24 | CCN(C)C1(CNC(=O)c2cccc(-c3ncc(F)c(NC)n3)c2)CCCC1 | 3 | -0.53
25 | C[C@@H](CN1CCc2ccccc2C1)NC(=O)c1cnc2c(c1)CCCC2 | -3 | 0.47

Row | Structure (SMILES) | % Inhibition [%] | Z score
26 | CN(Cc1cccc(N(C)C)c1)Cc1csc(-c2ccoc2)n1 | -5 | 0.54
27 | CCC1CCC(C(=O)NCC(=O)N2CCn3cncc3C2)CC1 (stereo not drawn) | -22 | 2.8
28 | CCOc1ccc(Cl)cc1-c1cc(C)n[nH]c1=O | -8 | 1.52
29 | Cc1ccc(C)c(N/C(=N\OCc2ccc(Cl)cc2)c2nonc2N)c1 | -1 | 0.28
30 | Cn1cccc1CNc1nnc([C@@H]2CCCO2)o1 | -5 | 0.81
31 | Cc1ccc2c(c1)c1c(n2S(=O)(=O)c2ccc(C(C)(C)C)cc2)CCCN(C)C1 | 67 | -13.88
32 | CN(CCNC(=O)CCc1cn(-c2ccccc2)nc1-c1ccc2c(c1)OCO2)C1CCCCC1 | 63 | -8.26
33 | COc1cc2c(cc1OC)C(=O)N(Cc1ccccc1)C(=O)C2=O | -13 | 1.31
34 | N#C[C@H]1C(=O)c2ccccc2N(Cc2ccccc2)C1=O | -5 | 0.84
35 | O=C(Nc1nncs1)c1cccc(C(=O)Nc2nncs2)n1 | 77 | -14.68
36 | c1ccc2c(-c3cc4c(c(O[C@H]5CCOC5)c3)OCCNC4)csc2c1 | -8 | 1.61
37 | O=S(=O)(CCC1Cc2ccccc2C1)N1CCC[C@@](O)(C(F)(F)F)CC1 | 34 | -3.86
38 | Cc1nccc(-c2cc(O)cc(CC[C@H]3CCCCN3)c2)n1 | -12 | 2.52
39 | CC1(C)CC(C)(C)c2ccccc2CN1 | 3 | -0.41
40 | CN(C)c1nc(N)cc(-c2ccc(-n3cccn3)cc2)n1 | -1 | 0.21
41 | Cc1nn(C)c2nc(OCC(=O)NC(C)(C)C)cc(C(F)(F)F)c12 | -8 | 0.92
42 | COc1cc(NC(=O)Cc2ccc(OC)c(OC)c2)ncn1 | 8 | -1.51
43 | Cc1cccc(CN2CCC[C@@](O)(CN3CCN(CC4CC4)CC3)C2=O)c1 | -10 | 1.1
44 | CC(=O)C(=CNc1ncc(C(F)(F)F)cc1Cl)C(C)=O | -6 | 1.17
45 | COc1ccccc1CNC(=O)c1cc(C)nc2c(-c3ccc(C)cc3)cccc12 | 12 | -1.38
46 | Cc1cccc(OCCN2C(=O)N[C@@]3(CCCCc4ccccc43)C2=O)c1 | 4 | -0.78
47 | Cc1ncsc1C(=O)N1CCC2(CCCCC2)C1 | 37 | -5.42
48 | C[C@@H](CNc1cnc2ccccc2n1)N1CCOCC1 | 20 | -2.58
49 | Cc1nccn1CC(=O)N[C@@H](C)C1=CCCCC1 | 3 | -0.38
